Each structure is given as a SMILES string. Whole data set: some 110,000 compounds, median “z-score” near -0.1, cut for the highest 2% near 2. The full list was thinned out, with the highest values kept by preference. Active and inactive are the calls of the source.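 Rule for the calls: active = z-score in the third read window above 3 or below -3; inactive = the rest.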

Metabotropic glutamate receptor 8 (Rattus norvegicus), sequence (P70579 whole entry, looked up): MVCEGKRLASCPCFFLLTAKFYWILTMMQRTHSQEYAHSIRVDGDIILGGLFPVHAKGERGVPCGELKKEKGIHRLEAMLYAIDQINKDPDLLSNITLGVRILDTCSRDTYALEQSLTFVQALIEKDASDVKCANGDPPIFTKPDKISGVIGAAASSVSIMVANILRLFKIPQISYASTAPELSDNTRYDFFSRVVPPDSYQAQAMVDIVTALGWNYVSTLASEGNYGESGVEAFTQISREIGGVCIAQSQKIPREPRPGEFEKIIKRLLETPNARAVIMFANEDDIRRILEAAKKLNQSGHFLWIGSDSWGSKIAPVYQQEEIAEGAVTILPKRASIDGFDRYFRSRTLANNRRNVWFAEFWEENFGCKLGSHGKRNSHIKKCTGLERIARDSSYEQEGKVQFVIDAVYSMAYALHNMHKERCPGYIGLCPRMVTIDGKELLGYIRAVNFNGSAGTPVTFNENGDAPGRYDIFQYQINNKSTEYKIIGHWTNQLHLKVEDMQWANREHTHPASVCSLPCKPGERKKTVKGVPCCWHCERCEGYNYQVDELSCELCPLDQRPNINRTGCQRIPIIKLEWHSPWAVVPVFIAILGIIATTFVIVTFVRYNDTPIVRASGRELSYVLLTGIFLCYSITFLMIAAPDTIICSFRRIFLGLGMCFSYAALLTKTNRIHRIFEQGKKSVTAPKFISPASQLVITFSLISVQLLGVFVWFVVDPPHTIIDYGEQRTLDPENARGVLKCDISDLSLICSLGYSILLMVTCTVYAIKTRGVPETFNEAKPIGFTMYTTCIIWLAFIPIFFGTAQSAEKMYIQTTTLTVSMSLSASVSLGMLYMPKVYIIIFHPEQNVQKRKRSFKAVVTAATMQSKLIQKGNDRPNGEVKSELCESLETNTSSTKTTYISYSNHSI

The experiment concerns the target Metabotropic glutamate receptor 8 (Rattus norvegicus) (UniProt P70579). Briefly: rat mGluR8 modulators via GIRK flux, primary screen, cell-based, thallium flux, HTS (AID 488969). The note with it: HEK293 rat mGluR8, GIRK (G protein-gated inwardly rectifying potassium channel) thallium flux, FluoZin2; at 10 µM; stronger effect = higher value; submaximal glutamate (EC20) added with thallium.
As to `O=C(COC(=O)c1ccc(-c2nnc(-c3ccccc3)o2)cc1)c1ccccc1`, the z-score amounted to -0.145.
Under `CCCCC(=O)Nc1nn(CCC)c2nc3ccccc3cc12` stands -1.22.
Regarding `Cc1cc(Cl)ccc1OCC(=O)NC1CCCC1`, the z-score is 0.0341.
As for `COc1ccc(-c2nnc(SCc3nnc(-c4ccc(Cl)cc4)o3)n2-c2ccccc2)cc1`, the z-score is -1.79.
In the case of `CN(CCC#N)C(=O)COC(=O)c1ccc(Cl)c(S(N)(=O)=O)c1` it was 0.0421; in that of `CC1(C)Cc2nc(N3CCOCC3)c(C#N)cc2CO1`, -0.0959; in that of `CCCc1nc2ccc(NC(=O)c3cccs3)cc2c(=O)n1Cc1ccc(Cl)cc1`, -0.155.
In turn, `O=C(Nc1ccc2oc(-c3ccncc3)nc2c1)c1cccs1` displayed a z-score of -1.18.
Under `N#CCN1C(=S)N=C(Nc2cccc(Cl)c2)C12CCCCC2` stands 2.57; under `Cc1nn(C)c(C)c1/C=C(\C#N)C(N)=O`, -0.273.
`Cc1cccc(OCC(=O)Nc2nc3ccc([N+](=O)[O-])cc3s2)c1C` registered a z-score of -0.12.
In the case of `Cc1nc2ccc(NS(=O)(=O)c3ccc(C)c(C)c3)cc2s1` it was -0.187; in that of `CCOc1ccc(/C=C(\C#N)C(=O)Nc2cccnc2)cc1`, -0.416; in that of `CCOC(=O)c1c(NC(=O)CCN2C(=O)c3ccccc3C2=O)sc(C(=O)OC(C)C)c1C`, -0.193.
In the case of `CC1=NN(c2ccccc2)C(=O)C1C(=O)c1ccc(Cl)cc1` (centres undefined) it was 2.14; in that of `CCC/C(=N\NC(=O)c1csc(C)c1C)c1cccs1`, 0.475.
In the case of `CCOC(=O)c1cc2c(nc1N)CC(C)(CC)OC2` (centres undefined), the z-score is -0.0521.
In the case of `Cc1cccc(CN2C(=O)N/C(=C/c3ccc(C)s3)C2=O)c1` it was -0.147; in that of `O=C(CSc1nc(-c2ccco2)cc(C(F)(F)F)n1)N1CCN(c2ccc(Cl)cc2)CC1`, -0.455; in that of `COc1ccc(/C=N/OCC(=O)Nc2nc3ccccc3s2)cc1`, -0.132.
In turn, `CC(CCc1ccccc1)NC(=O)C(Cc1ccccc1)NS(=O)(=O)c1cccs1` (centres undefined) displayed a z-score of -0.446.
Molecule `S=C(Nc1ccc(OCc2ccccc2)cc1)Nc1cccc(Cl)c1Cl` gave a z-score of 0.844.
For `O=C(CCCn1c(=S)[nH]c2ccccc2c1=O)NC1CCCCC1`, the z-score was 0.0447.
In the case of `Cc1cccc(N2C(=O)CS/C2=N\NC(=O)c2ccc(Cl)cc2)c1C`, the z-score was 3.96 (active).
Regarding `COc1ccc(CCNC(=O)COc2ccc(S(=O)(=O)NCC(C)C)cc2Cl)cc1OC`, the z-score is -0.464.
`Cc1cccc(OCC(=O)Nc2ccccc2N2CCCCC2)c1` showed a z-score of 0.378.
Under `COc1ccc(C)cc1S(=O)(=O)Nc1ccccc1C` stands -0.428; under `COc1ccc(C2SCC(=O)N2CC23CC4CC(CC(C4)C2)C3)cc1` (centres undefined), -0.23; under `CCCOc1cccc(C(=O)NC(=S)Nc2cccc(C(F)(F)F)c2)c1`, 3.57 (active).
For `CC1=C(n2nnc3ccccc32)C(c2ccccc2)C(C#N)=C(N)O1` (centres undefined), the z-score is 3.38 (active).
The molecule `COc1ccccc1C(=O)Nc1ccc(C)cc1C(=O)c1ccccc1` gave a z-score of -0.242.
Take `COc1cc(OC)cc(C(=O)Nc2nc(-c3ccccc3)c(-c3ccccc3)o2)c1`: the z-score was 3.64 (active).
With `Cc1ccc(-n2nnnc2-c2ccco2)cc1`, the z-score was -0.111.
For `Cc1ccc(Nc2cc(-n3cccn3)ncn2)c(C)c1`, the z-score stood at -0.35.
Under `Cc1ccccc1C(=O)Oc1ccc(Br)cc1C(=S)N1CCCC1` stands -0.342; under `Cc1ccc(C)c(N(CC(=O)NN=C2CCCCCCC2)S(C)(=O)=O)c1`, -0.202.
In turn, `C=CCNC(=O)c1onc(CSc2ccccc2F)c1C(=O)O` had a z-score of -0.015.
For the molecule `COc1ccccc1OCC(O)Cn1c(=N)n(CCN2CCCCC2)c2ccccc21` (centres undefined), the z-score is -0.0021.
In the case of `Cn1cccc1CNC1CCCC1` it was -1.43; in that of `O=C(NC(=S)N1CCc2ccccc21)c1ccccc1`, 7.58 (active).
`COCCNC(=O)CCCCCn1c(=S)[nH]c2ccccc2c1=O` showed a z-score of 1.77.
Molecule `CCOC(=O)Cc1csc(NC(=S)NC(=O)c2ccc([N+](=O)[O-])cc2)n1` registered a z-score of 1.72.
In the case of `CCOc1ccc(/C=N/NC(=O)c2ccccc2NC(=O)c2ccc(OC)cc2)cc1` it was -0.0531; in that of `CCOC(=O)C(Cc1ccccc1)NC(C)=O` (centres undefined), -0.16; in that of `O=C(NC(=S)N1CCOCC1)c1ccc([N+](=O)[O-])cc1`, 0.875.
In the case of `Fc1ccc(CNC(=S)Nc2ccc(Cl)cc2)cc1` it was 0.385; in that of `CC1CCN(c2ccc(/C=N/n3nnnc3N)cc2[N+](=O)[O-])CC1`, 3.58 (active); in that of `COc1cccc(-n2c(SCC(=O)N3CCCC3)nc3c([nH]c4ccccc43)c2=O)c1`, -0.189.
Under `Cc1ccc(S(=O)(=O)NCC(C)NS(C)(=O)=O)cc1` (centres undefined) stands -0.186; under `COc1ccc(C(=O)c2ccc(CC#N)s2)cc1`, -0.0619.
Turning to `CCCN(CCC)CCNC(=O)c1cc2c(=O)n(C)c3ccccc3c2n1C`, the z-score worked out at 1.86.
Under `CCNc1ccc(S(=O)(=O)N(C)C)cc1NCC(=O)Nc1ccc(Br)cc1F` stands -0.257.
On to `Cc1ccc2nc(NC(=O)c3ccc(NS(=O)(=O)c4cccs4)cc3)sc2c1`, for which the z-score was 0.062.
Under `CCCNC(=O)Cc1ccsc1` stands 0.11; under `COc1ccc(NC(=S)NC(NC(=O)/C=C/c2ccccc2)C(Cl)(Cl)Cl)cc1` (centres undefined), 1.83; under `O=C(Nc1ccc2c(c1)OCCO2)NC12CC3CC(CC(C3)C1)C2`, 2.32.
In the case of `CC12CC3CC(C)(C1)CC(CN1CCOCC1)(C3)C2` it was -0.06; in that of `N=c1oc2ccc3ccccc3c2cc1-c1nc(-c2ccccc2)cs1`, 3.16 (active).
Under `CC1CCCC(NC(=O)Cn2cc3c(n2)CCCCC3)C1C` (centres undefined) stands 0.237.

(Values after PubChem BioAssay AID488969 (Vanderbilt High Throughput Screening Facility, 2010).)
